# This is a sample that favours compounds with a hit; in the whole collection about 3.3% have one here.
# SIRT5 inh: blocks human SIRT5 desuccinylation of peptide; hit rate 1.1% among 330,000; Purified SirT5, succinyl-peptide AMC, trypsin-coupled fluorescence; Q9NXA8; inhibition, % at 15 µM; in the data active = inhibition above about 15%
# CASP6 VEID inh: caspase-6 (human) enzyme inhibition; P55212; purified caspase-6, Z-VEID-R110 cleavage fluorescence; inhibition, % at 12.5 µM; hit rate 0.53% among 350,000;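 active = mean inhibition across replicates at least about 35%, with every replicate also reaching that limit, limit read from the data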;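 also: 0% = median of neutral control wells and 100% = no fluorescence left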
# INS-1E GSIS act: GLuc luminescence reporter in INS-1E cells, primary screen for activators of glucose-dependent secretion of insulin; activation, % at 16.6 µM; hit rate 0.61% among 370,000; INS-1E GLuc reporter insulin secretion, 2-3 h;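 active = lowest replicate activation of at least 40%, so every replicate reaches that level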;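 also: 0% = median of neutral control wells and 100% = median of IBMX positive control wells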
# ERAP1 HTS inh: inhibitors of human ERAP1 aminopeptidase; Q9NZ08; recombinant ERAP1, Leu-AMC fluorescence, 60 min; inhibition, % at 10.7 µM; hit rate 0.15% among 340,000;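 active = mean replicate inhibition of at least 30%, or all replicates individually reaching that 30% level; inactive = mean below 30% and not every replicate reaching it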;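 also: 0% = neutral control wells and 100% = L-leucinethiol positive control wells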
# FGF22 binding: binders of recombinant human FGF22 by thermal shift; Q9HCT0; SYPRO orange fluorescence; percent of sucrose octasulfate shift, DMSO zero; activity (Tm shift, normalised), % at 9.99 µM; hit rate 1.5% among 340,000;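 active = mean Tm shift, scaled 0 neutral to 100 positive control, at about 1.3% or above, every replicate too, limit read from the data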
# An asterisk follows results filed as active; x = no result shown.
SMILES,SIRT5 inh,CASP6 VEID inh,INS-1E GSIS act,ERAP1 HTS inh,FGF22 binding
CC(C)CCC(O)(CCC(C)C)C(=O)NN1CCCCC1,x,x,49*,x,x
C[C@H](CO)N1C[C@H](C)[C@H](CN(C)C(=O)c2cccc(F)c2)Oc2ncc(-c3ccncc3)cc2C1=O,-24,4,-1,1,x
CCOc1cc(N2CCOCC2)c(OCC)cc1NC(=O)c1ccc(OC(C)C)cc1,-2,-5,-7,0,43*
C/C=C/c1ccc([C@H]2[C@H]3CN(CCC(F)(F)F)CCCCN3[C@H]2CO)cc1,2,-7,-3,0,0
Cc1ccc(S(=O)(=O)N2[C@@H](c3ccc(C(C)(C)C)cc3)C(C(=O)O)=CC[C@H]2c2cccs2)cc1,0,13,-4,-2,0
O=C(NCC[C@H]1CC[C@@H](NC(=O)C2CC2)[C@H](CO)O1)Nc1ccc(Cl)cc1,-2,-3,-10,0,0
CN(C)CCN(Cc1ccccc1)S(=O)(=O)c1ccc(-c2ccc(=O)[nH]n2)s1,16*,-5,4,-2,0
O=S(=O)(N[C@H]1CC[C@@H](CCn2cc(C3(O)CCCC3)nn2)O[C@H]1CO)c1ccc(Cl)cc1,2,1,1,1,0
COc1ccc2nc3ccccc3nc2c1NC(=O)c1ccc(Br)cc1,2,-1,0,0,0
CCNC(=O)C[C@@H]1CC[C@@H]2[C@@H](COc3ccc(NC(=O)NC(C)C)cc3C(=O)N2C)O1,x,x,0,x,x
CN(C)/C=C1/Oc2c(ccc3ccccc23)C1=O,-3,3,8,5,0
COCC(=O)N(C)C[C@@H]1Oc2cc(C3=CCCC3)ccc2S(=O)(=O)N([C@H](C)CO)C[C@H]1C,1,x,13,x,0
C=CC#CC1(O)CC(C)[N+](C)(C)CC1C (stereo unspecified),x,6,14,106*,0
COCCNC(=O)C(C)Oc1ccccc1 (stereo unspecified),-1,0,-3,-3,43*
C[C@@H](O)C#Cc1ccc([C@H]2[C@H](CO)N3CCCCN(CC4CC4)C[C@@H]23)cc1,21*,6,3,0,0
C[C@@H]1CCCCO[C@@H](CN(C)C(=O)c2ccccc2)[C@H](C)CN([C@H](C)CO)C(=O)c2cc(NC(=O)Nc3cccc4ccccc34)ccc2O1,7,9,3,-1,0
COc1cc(CN(C)c2ccc(S(=O)(=O)N3CCCC3)cn2)ccc1OC(F)F,-1,2,44*,1,0
O=C1Cc2ccccc2C(=O)N1c1ccc(F)cc1Cl,0,44*,-1,0,0

# Screening results (PubChem BioAssay)
